High-throughput results (PubChem)
LmPK inhibitor: blocks Leishmania mexicana pyruvate kinase activity; Q27686; 290,000 compounds, 0.37% hits; Potency, µM (doses to about 57.5 µM), for the others: at the top dose activity change, negative = inhibition, most hits filed as inhibitors; purified LmPK, Kinase-Glo ATP luminescence, 1 h; also: % is scaled to controls: 0 for no effect and ±100 for the full control effect
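Purified LmPK (0.1 nM) converted ADP (0.1 mM) to ATP with PEP (0.5 mM) in imidazole buffer pH 7.2 with KCl and MgCl2, 1 h at room temperature. ATP was read by Kinase-Glo luminescence; data normalized to uninhibited and no-enzyme controls.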
NS1 inh: influenza NS1 inhibition | Potency, µM (doses to about 46.1 µM), inactives show at the top dose activity, positive = more growth | 270,000 compounds, 0.4% hits | AID 2326; calls by dose curve; also: actives are rising curves; nearly all actives have a fitted effect of over 50% in size
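OD600 was taken as the measure of yeast growth restored by compound in an NS1-expressing S. cerevisiae strain. Cells had been washed out of glucose medium and diluted 1:100 into galactose -URA medium, pH 6.0.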
TbPYK inhibitor: T. brucei pyruvate kinase inhibition | Q57TT1 | Potency, µM (titrated, usually from 76.8 µM), inactives show top-dose activity, negative = inhibition, most hits filed as inhibitors | TbPYK enzyme, Kinase-Glo Plus ATP luminescence, 45 min | 410,000 compounds, 0.12% hits; also: % is scaled to controls: 0 for no effect and ±100 for the full control effect; nearly all actives have a fitted effect of over 50% in size
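Luminescent Kinase-Glo Plus end-point after 45 min room-temperature reaction of T. brucei pyruvate kinase started with 130 uM ADP (final). Buffer TEA 50 mM pH 7.2 with KCl, MgCl2, BSA, Tween-20; titration-based qHTS with fitted concentration-effect curves.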
Giardia FBPA inh-1: blocks Giardia fructose-bisphosphate aldolase activity; A8B2U2; purified Giardia FBPA; Potency, µM (top dose mostly 59.6 µM), inactives show at the top dose activity, negative = inhibition, most hits filed as inhibitors; 290,000 compounds, 0.71% hits; also: % is scaled to controls: 0 for no effect and ±100 for the full control effect; nearly all actives have a fitted effect of over 55% in size
Target sequence (A8B2U2 whole entry, looked up): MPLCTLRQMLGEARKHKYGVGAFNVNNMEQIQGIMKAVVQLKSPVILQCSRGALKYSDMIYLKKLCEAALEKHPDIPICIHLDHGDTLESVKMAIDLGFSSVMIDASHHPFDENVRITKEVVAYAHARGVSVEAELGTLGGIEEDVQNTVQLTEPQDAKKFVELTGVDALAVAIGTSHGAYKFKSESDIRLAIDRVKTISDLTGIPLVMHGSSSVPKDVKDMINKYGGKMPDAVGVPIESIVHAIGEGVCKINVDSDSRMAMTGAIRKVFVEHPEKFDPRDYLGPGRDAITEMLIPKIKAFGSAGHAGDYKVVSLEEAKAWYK
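40 nM FBPA preincubated 10 min at RT with compound (up to 57.5 uM final), then substrate plus GAPDH/TPI/NAD/arsenate coupling and diaphorase/resazurin added. Fluorescence read after 20 min at RT, 525/598 nm.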
AMA1-RON2 inh: inhibitors of Plasmodium falciparum AMA1-RON2 interaction. 360,000 compounds, 0.2% hits. AlphaScreen AMA1-biotinylated RON2 peptide binding. Potency, µM (top dose mostly 58.2 µM), without a hit: top-dose activity change, negative = inhibition, usual class: inhibitors. AID 720542;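 also: 0% = vehicle wells and -100% = peptide control; nearly all actives have a fitted effect of over 45% in size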
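AMA1 (3D7) with his tag at 25 nM final met compounds first, then biotinylated RON2 peptide at 25 nM; detection used donor plus acceptor beads, 10 µg/mL apiece, read by AlphaScreen after 30 min at room temperature.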
Giardia growth: inhibitors of Giardia lamblia growth | shares compounds with Giardia FBPA inh-1 | Giardia lamblia trophozoite growth inhibition | Potency, µM (titrated, usually from 57.5 µM), for the others: top-dose activity change, negative = inhibition, actives largely listed as inhibitors | 1,500 compounds, 5% hits | AID 2785;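 also: trophozoites exposed to compound for 48 h at 37 °C; % is scaled to controls: 0 for no effect and ±100 for the full control effect; nearly all actives have a fitted effect of over 70% in size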
Mammalian tox: toxic to mammalian cells in Giardia aldolase counter-screen; shares compounds with Giardia FBPA inh-1; 1,500 compounds, 4% hits; Potency, µM (top dose mostly 57.5 µM), for inactives: top-dose viability change, negative = toxicity, hits mostly inhibitors; mammalian cell viability counter-screen, qHTS; AID 2786;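 also: Chinese hamster ovary cells used as mammalian cytotoxicity surrogate; viability measured as cellular ATP by luminescence; compound exposure lasted 48 h before reading; % is scaled to controls: 0 for no effect and ±100 for the full control effect; nearly all actives have a fitted effect of over 60% in size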
Giardia FBPA inh-2: confirmation of Giardia fructose-bisphosphate aldolase inhibitors | purified Giardia aldolase enzyme activity, qHTS | shares compounds with Giardia FBPA inh-1 | 1,500 compounds, 5% hits | Potency, µM (titrated, usually from 57.5 µM), for inactives: at the top dose activity change, negative = inhibition, most hits filed as inhibitors; also: % is scaled to controls: 0 for no effect and ±100 for the full control effect; nearly all actives have a fitted effect of over 45% in size
Rabbit aldolase: blocks rabbit muscle aldolase in Giardia aldolase selectivity test; Rabbit muscle FBPA enzyme inhibition, selectivity counter-screen; shares compounds with Giardia FBPA inh-1; Potency, µM (doses to about 57.5 µM), without a hit: top-dose activity, negative = inhibition, hits mostly inhibitors; 1,500 compounds, 4% hits; also: % is scaled to controls: 0 for no effect and ±100 for the full control effect; nearly all actives have a fitted effect of over 60% in size
Target sequence (P00883 whole entry, looked up): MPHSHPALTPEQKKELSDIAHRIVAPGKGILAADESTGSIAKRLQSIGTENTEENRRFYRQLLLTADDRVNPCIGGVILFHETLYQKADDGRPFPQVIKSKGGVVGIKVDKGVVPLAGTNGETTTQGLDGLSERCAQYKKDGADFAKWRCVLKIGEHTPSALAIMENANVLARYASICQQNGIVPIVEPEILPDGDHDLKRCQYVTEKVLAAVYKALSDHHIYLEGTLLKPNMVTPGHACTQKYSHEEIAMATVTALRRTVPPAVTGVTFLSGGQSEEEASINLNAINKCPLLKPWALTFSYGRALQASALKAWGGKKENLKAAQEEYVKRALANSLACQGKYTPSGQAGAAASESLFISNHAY
GAPDH counter: counter-screen for Giardia aldolase inhibitors: GAPDH coupling enzyme; Potency, µM (titrated, usually from 57.5 µM), for inactives: top-dose activity change, negative = inhibition, actives largely listed as inhibitors; 1,500 compounds, 6% hits; AID 2795; GAPDH coupling enzyme counterscreen, biochemical, qHTS; shares compounds with Giardia FBPA inh-1; also: % is scaled to controls: 0 for no effect and ±100 for the full control effect; nearly all actives have a fitted effect of over 55% in size
* = called active by the depositor; [ ] = another dose, or the depositor's remark. Rows were chosen to be rich in hits. Some 1.2% of all compounds tested hit in one or more screens of this group. Unless noted, calls follow the shape of the dose curve; as a rule, active = well fitted curve in the direction sought with a large enough effect; inconclusive = small, poorly fitted or top-dose-only effect, or another doubt; inactive = no such curve, though single readings can be large; an effect the other way counts as inactive or inconclusive. Potency is read from the fitted curve at half-maximal effect.

What do the screens show for `O=C(Nc1ccc2c(c1)CCC2)c1ccc(F)cc1`?
LmPK inhibitor: -21%; NS1 inh: -7%; TbPYK inhibitor: -3%; Giardia FBPA inh-1: -15%; AMA1-RON2 inh: 21%

What do the screens show for `Cc1c(NC(=O)/C(C#N)=C/c2ccccc2)c(=O)n(-c2ccccc2)n1C`?
LmPK inhibitor: 6%; NS1 inh: 4%; TbPYK inhibitor: 1%; Giardia FBPA inh-1: 2%; AMA1-RON2 inh: -10%

What do the screens show for `CN(C)c1ccc(C(=C2C=CC(=[N+](C)C)C=C2)c2c(O)c(S(=O)(=O)O)cc3cc(S(=O)(=O)O)ccc23)cc1`?
NS1 inh: -3%

How did O=C(Oc1ccc[nH]c1=O)c1cccc(Cl)c1 do in these assays?
LmPK inhibitor: 4%; NS1 inh: -7%; TbPYK inhibitor: 2%; Giardia FBPA inh-1: -18%; AMA1-RON2 inh: 36%; Giardia growth: 15%[38.3 µM]; Mammalian tox: 10%; Giardia FBPA inh-2: 0.52µM*; Rabbit aldolase: inconclusive; GAPDH counter: 33µM*

Results for CSc1ccc(/C=N\Nc2nncn2N)cc1 ?
LmPK inhibitor: -6%; NS1 inh: -50%; TbPYK inhibitor: -6%; Giardia FBPA inh-1: inconclusive; AMA1-RON2 inh: 54%; Giardia growth: 14%[38.3 µM]; Mammalian tox: -9%; Giardia FBPA inh-2: 2.3µM*; Rabbit aldolase: 6.5µM*; GAPDH counter: 3.3µM*

What do the screens show for `COc1ccc(-n2nc([N+](=O)[O-])c(=NCCc3ccc(C)cc3)n2O)cc1`?
LmPK inhibitor: 7%; TbPYK inhibitor: 3%; Giardia FBPA inh-1: -6%; AMA1-RON2 inh: inconclusive

Results for Cc1ccc(S(=O)(=O)Nc2cc(C)cn(Cc3ccc(F)cc3)c2=O)cc1 ?
LmPK inhibitor: 0%; NS1 inh: -2%; TbPYK inhibitor: 2%; Giardia FBPA inh-1: 16µM*; AMA1-RON2 inh: 9%; Giardia growth: 14%[10.4 µM]; Mammalian tox: -9%; Giardia FBPA inh-2: inconclusive; Rabbit aldolase: inconclusive; GAPDH counter: 25µM*

Results for N#CCCn1cnc2c(=S)nc[nH]c21 ?
LmPK inhibitor: -4%; NS1 inh: -3%; TbPYK inhibitor: -8%; Giardia FBPA inh-1: 14µM*; AMA1-RON2 inh: 9%; Giardia growth: -26%; Mammalian tox: -2%; Giardia FBPA inh-2: 8%; Rabbit aldolase: 7%; GAPDH counter: -13%

What do the screens show for `CN(C)c1ccc(NC2=C(Cl)C(=O)c3ccccc3C2=O)cc1`?
LmPK inhibitor: -28%; NS1 inh: 15%; TbPYK inhibitor: inconclusive; Giardia FBPA inh-1: inconclusive; AMA1-RON2 inh: 7.9µM*; Giardia growth: 11µM*; Mammalian tox: 33µM*; Giardia FBPA inh-2: inconclusive; Rabbit aldolase: inconclusive; GAPDH counter: 3.7µM*

How did [O-]/C(=C(\C(=S)Nc1cccc2ccccc12)[n+]1ccccc1)c1cccs1 do in these assays?
LmPK inhibitor: 0%; NS1 inh: 13%; TbPYK inhibitor: 3%; Giardia FBPA inh-1: inconclusive; AMA1-RON2 inh: 2%

What do the screens show for `CC(C)c1ccc(S(=O)(=O)/N=C2/C=C(Sc3ncn[nH]3)C(=O)c3ccccc32)cc1`?
LmPK inhibitor: inconclusive; NS1 inh: -17%; TbPYK inhibitor: 14µM*; Giardia FBPA inh-1: 0.45µM*; AMA1-RON2 inh: -4%[11.6 µM]; Giardia growth: 7.1µM*; Mammalian tox: 25µM*; Giardia FBPA inh-2: 3.5µM*; Rabbit aldolase: 16µM*; GAPDH counter: 3.5µM*

How did Cc1ccc(C(=O)N/C(=C/c2ccco2)C(=O)NC2CCS(=O)(=O)C2)cc1 (stereo unspecified) do in these assays?
LmPK inhibitor: 2%; TbPYK inhibitor: -1%; Giardia FBPA inh-1: 7%; AMA1-RON2 inh: 9%

Results for CO/N=C(/C(=O)N[C@@H]1C(=O)N2C(C(=O)O)=CCS[C@H]12)c1cnc(N)s1 ?
LmPK inhibitor: 4%; NS1 inh: 0%; Giardia FBPA inh-1: 16µM*; Giardia growth: -21%; Mammalian tox: 3%; Giardia FBPA inh-2: -13%; Rabbit aldolase: -8%; GAPDH counter: -6%

How did COc1ccccc1CNC(c1ccccc1)c1ccccc1 do in these assays?
LmPK inhibitor: 1%; NS1 inh: -14%; TbPYK inhibitor: 4%; Giardia FBPA inh-1: inconclusive; AMA1-RON2 inh: 19%

How did C=CCCCCCCCCCCC/C=C/C(O)COC(C)=O (stereo unspecified) do in these assays?
Giardia FBPA inh-1: -4%

How did COc1ccc(-n2c(-c3ccc(C)cc3)n[nH]c2=S)cc1 do in these assays?
LmPK inhibitor: inconclusive; NS1 inh: inconclusive; TbPYK inhibitor: inconclusive; Giardia FBPA inh-1: 10%; AMA1-RON2 inh: 60%

What do the screens show for `CCC(=O)C(C(=O)OC)[C@H](CCc1ccccc1)NC(=O)OC` (stereo partly specified)?
Giardia FBPA inh-1: -4%

Results for Nc1nc(=S)c2[nH]c(=S)[nH]c2[nH]1 ?
TbPYK inhibitor: -31%; AMA1-RON2 inh: 61%

How did O=C1C(SCCO)=C(SCCO)C(=O)c2ccccc21 do in these assays?
NS1 inh: -36%; TbPYK inhibitor: 4µM*; Giardia FBPA inh-1: 0.89µM*; AMA1-RON2 inh: -18%; Giardia growth: inconclusive; Mammalian tox: 11µM*; Giardia FBPA inh-2: 6.3µM*; Rabbit aldolase: inconclusive; GAPDH counter: 4µM*

How did Cc1ccc(NC(=S)c2ccncc2)c(C)c1 do in these assays?
LmPK inhibitor: 7%; NS1 inh: -10%; TbPYK inhibitor: -2%; Giardia FBPA inh-1: 16µM*; AMA1-RON2 inh: -3%; Giardia growth: -11%; Mammalian tox: 11%; Giardia FBPA inh-2: 4%; Rabbit aldolase: 8%; GAPDH counter: 12%

What do the screens show for `CO[C@H]1OC2O[C@@]3(C)CC[C@H]4[C@H](C)CC[C@@H]([C@H]1C)[C@@]24OO3` (stereo partly specified)?
TbPYK inhibitor: 4%
